Some test systems named below: NCI-H23 lung; NCI-H226 lung; NCI-H322M lung; HOP-62 NSCLC; NCI-H460 lung; NCI-H522 lung; A549/ATCC NSCLC; 786-0 renal; COLO 205 colon; DU-145 prostate; K-562 leukemia; MDA-MB-231 breast; RXF 393 renal; SF-268 CNS; SF-295 CNS; SF-539 CNS; UACC-257 melanoma; M14 melanoma; MALME-3M melanoma.
Test in all cases: NCI-60 one-dose screen, 48 h (100 = growth as untreated, 0 = no growth, -100 = all killed)
Common to all, as to settings: 10 µM unless noted

The values below come from PubChem BioAssay (NCI).

This is part of a sample that, as a whole, favours compounds with a hit. Of some 83,000 tested, about 20% had one in any assay.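 96-well plates, one dose, 48 hours. Percent growth reported; active if below 10.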 A number with no mark means an inactive call. Activity calls are given as the source filed them.

Take `O=C(CN1CCN(c2cc(=O)[nH]c3ccc(F)cc23)CC1)Nc1ccc(Cl)cc1`: the growth in the assay on NCI-H23 lung is 61.9%; in the assay on NCI-H226 lung, 16.5%; in the assay on NCI-H322M lung, 80.2%; with HOP-62 NSCLC it was 43.9%; in the assay on NCI-H460 lung it was 41.1%; with NCI-H522 lung, 13.1%. Also, the growth in the assay with A549/ATCC NSCLC was 71.8%; with 786-0 renal, 36.3%; in the assay with COLO 205 colon, 112%; with DU-145 prostate, 78.1%; with K-562 leukemia, 78.8%; in the assay with MDA-MB-231 breast it was 62.2%. Also, the growth is -3.61% (active) in the assay on RXF 393 renal; 38.3% in the assay with SF-268 CNS; 67.2% in the assay with SF-295 CNS; 56.9% in the assay on SF-539 CNS; 65% in the assay on UACC-257 melanoma; 85% with M14 melanoma.
As to `Cc1ccc(S(=O)(=O)N(CC[C@@H]2C[C@H]2c2cc3ccccc3o2)S(=O)(=O)c2ccc(C)cc2)cc1`, the growth is 90.8% in the assay on NCI-H23 lung; 79% in the assay on NCI-H226 lung; 95.4% in the assay with NCI-H322M lung; 115% with HOP-62 NSCLC; 104% with NCI-H460 lung; 85.3% with NCI-H522 lung. Besides, the growth is 94.9% in the assay on A549/ATCC NSCLC; 99.7% in the assay on 786-0 renal; 115% in the assay on COLO 205 colon; 98.7% in the assay on DU-145 prostate; 83.1% with K-562 leukemia; 83.6% with MDA-MB-231 breast. Further, the growth was 103% in the assay with RXF 393 renal; 98.1% in the assay on SF-268 CNS; 101% in the assay on SF-295 CNS; 101% with SF-539 CNS; 84.9% in the assay with UACC-257 melanoma; 99% in the assay with M14 melanoma.
In the case of `COc1ccc(C2CC(c3cccc(Nc4nc(Cl)nc5cc(OC)c(OC)cc45)c3)=Nc3c(N)nc(N)nc3N2)cc1` (configuration not stated), the growth in the assay on NCI-H23 lung was 81.6%; with NCI-H226 lung, 84.8%; in the assay on NCI-H322M lung it was 91.5%; in the assay on HOP-62 NSCLC, 53.4%; in the assay with NCI-H460 lung it was 61.9%; with NCI-H522 lung it was 78.6%. Besides, the growth in the assay on A549/ATCC NSCLC was 82.3%; in the assay with 786-0 renal it was 71.4%; with COLO 205 colon it was 96.4%; in the assay with DU-145 prostate it was 88.8%; in the assay on K-562 leukemia, 4.51% (active); in the assay with MDA-MB-231 breast, 87%. The growth was 76.3% in the assay on RXF 393 renal; 86.5% in the assay on SF-268 CNS; 60.1% in the assay with SF-295 CNS; 91.9% in the assay with SF-539 CNS; 106% with UACC-257 melanoma; 93.5% in the assay with M14 melanoma.
In the case of `Cc1ccc(C2=NN(C)C(=O)C3(CCCC3)C2)cc1`, the growth in the assay on NCI-H23 lung was 106%; with NCI-H226 lung it was 105%; in the assay on NCI-H322M lung, 103%; in the assay with HOP-62 NSCLC, 114%; with NCI-H460 lung, 112%; with NCI-H522 lung, 103%. Also, the growth is 99.5% with A549/ATCC NSCLC; 103% with 786-0 renal; 115% in the assay with COLO 205 colon; 107% with DU-145 prostate; 107% with K-562 leukemia; 104% in the assay on MDA-MB-231 breast. Also, the growth in the assay with RXF 393 renal was 124%; in the assay on SF-268 CNS, 98.1%; with SF-295 CNS, 101%; in the assay with SF-539 CNS, 103%; in the assay on UACC-257 melanoma, 100%; in the assay with M14 melanoma, 108%.
`CCO/C=N/C1=C(C#N)C(c2ccc(F)cc2)c2sc3c(CC)cccc3c2O1` (configuration not stated): the growth with NCI-H23 lung was 28.3%; in the assay with NCI-H226 lung, 51.6%; with NCI-H322M lung, 42.6%; in the assay with HOP-62 NSCLC, 48.6%; with NCI-H460 lung, 3.42% (active); with NCI-H522 lung it was 8.86% (active). Besides, the growth is 24.6% in the assay with A549/ATCC NSCLC; 26.3% with 786-0 renal; 12.6% with COLO 205 colon; 19.3% with DU-145 prostate; 8.58% (active) in the assay on K-562 leukemia; 29.7% with MDA-MB-231 breast. Besides, the growth is -20.6% (active) with RXF 393 renal; 47.5% in the assay on SF-268 CNS; -6.92% (active) in the assay on SF-295 CNS; -12.7% (active) in the assay with SF-539 CNS; 69.5% with UACC-257 melanoma; 8.85% (active) with M14 melanoma.
For the compound `C#CCC#CCN1CCC[C@H]1C(=O)NCC(=O)OC`, the growth in the assay on NCI-H23 lung was 96.7%; in the assay on NCI-H226 lung, 104%; with NCI-H322M lung, 101%; in the assay on HOP-62 NSCLC it was 104%; with NCI-H460 lung, 112%; with NCI-H522 lung, 100%. The growth in the assay with A549/ATCC NSCLC was 97.6%; in the assay on 786-0 renal, 101%; with COLO 205 colon, 114%; in the assay with DU-145 prostate, 105%; with K-562 leukemia it was 98.1%; with MDA-MB-231 breast it was 106%. In addition, the growth is 105% with RXF 393 renal; 108% in the assay with SF-268 CNS; 107% with SF-295 CNS; 105% in the assay with SF-539 CNS; 93.7% with UACC-257 melanoma; 107% with M14 melanoma.
In the case of `C[C@@H]1C[C@H]2C(=O)O[C@@H](C)C(NC(=O)[C@H](Cc3cc(F)cc(F)c3)NC(=O)Nc3ccc(C4CC4)cc3F)C(=O)N3CCC[C@H]3C(=O)N3CCCC[C@H]3C(=O)N[C@@H](CO)C(=O)N2C1` (some centres not stated), the growth in the assay on NCI-H23 lung is 34%; in the assay with NCI-H226 lung, -5.28% (active); with NCI-H322M lung it was 48.3%; in the assay with HOP-62 NSCLC it was 33.3%; in the assay with NCI-H460 lung, 14.4%; with NCI-H522 lung, 13.2%. Also, the growth with A549/ATCC NSCLC was 25.7%; with 786-0 renal, 40.4%; with COLO 205 colon, -38.3% (active); in the assay with DU-145 prostate, 25.6%; in the assay on K-562 leukemia, 18.6%; with MALME-3M melanoma, 36.9%. Further, the growth in the assay with MDA-MB-231 breast is 33.9%; in the assay with SF-268 CNS it was 31.4%; in the assay on SF-295 CNS it was 11.4%; in the assay on SF-539 CNS, 35.4%; in the assay with UACC-257 melanoma it was 11.5%.
Consider `COc1cc2nc(Cl)nc(Nc3cccc(C4=Nc5c(N)nc(N)nc5NC(c5ccccc5)C4)c3)c2cc1OC` (configuration not stated), for which the growth in the assay on NCI-H23 lung was 83.5%; in the assay on NCI-H226 lung it was 86.9%; in the assay on NCI-H322M lung, 92.9%; with HOP-62 NSCLC it was 39.6%; in the assay on NCI-H460 lung, 87.4%; in the assay with NCI-H522 lung, 76.5%. The growth is 87.5% in the assay with A549/ATCC NSCLC; 77.5% with 786-0 renal; 99.8% in the assay on COLO 205 colon; 85.9% in the assay on DU-145 prostate; 6.71% (active) in the assay with K-562 leukemia; 90.4% in the assay on MDA-MB-231 breast. Also, the growth in the assay with RXF 393 renal was 84.5%; with SF-268 CNS, 84.3%; in the assay on SF-295 CNS, 75.8%; in the assay on SF-539 CNS, 99.8%; in the assay on UACC-257 melanoma, 108%.
